# Test results reported in PubChem BioAssay (NCATS).
# Inconclusive results are not listed. Entries that show only a call come without a potency. A number with no mark means an inactive call. The source made the active and inactive calls. Unless noted, calls come from the whole dose curve; as a rule, active = well fitted curve in the direction sought with a large enough effect; inconclusive = small, poorly fitted or top-dose-only effect, or another doubt; inactive = no such curve, though single readings can be large; an effect the other way counts as inactive or inconclusive.
# What was measured:
# [1] = P-glycoprotein substrates identified in KB-8-5-11 adenocarcinoma cell line, qHTS therapeutic library screen (AID 1346987); note: nearly all actives have a fitted effect of over 65% in size; note: potency is the fitted concentration of half-maximal effect
# How it was run: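 Luminescence from CellTiter-Glo, read 5 min after addition, quantified survival of KB-8-5-11 (P-gp-overexpressing) cells exposed to compounds for 72 h. AC50 was derived from concentration-response curves.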
# [2] = NS1 protein of Zika virus - qHTS assay to identify small molecule inhibitors in human HEK 293 cells (AID 1347053); note: series mostly up to about 46 µM; nearly all actives have a fitted effect of over 55% in size
# How it was run: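 Read-out is a two-antibody TR-FRET for ZIKV NS1, normalized between uninfected cells and infected cells. Compound added 1 h before MR766 infection at MOI 0.5; human HEK 293 cells incubated 24 h, 37 C.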
# [3] = target: Atrial natriuretic peptide receptor 1 (Homo sapiens) (UniProt P16066); assay: Natriuretic polypeptide receptor (hNpr1) antagonism - Pilot screen (AID 1347049; calls by dose curve;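 note: HEK293 cells with hNpr1 and GloSensor cGMP luciferase stimulated by 0.1 nM hNppA; agonist-evoked cGMP luminescence read 20 min after hNppA addition; series mostly up to about 58 µM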)
# Sequence of Atrial natriuretic peptide receptor 1 (Homo sapiens) (P16066 whole entry, looked up): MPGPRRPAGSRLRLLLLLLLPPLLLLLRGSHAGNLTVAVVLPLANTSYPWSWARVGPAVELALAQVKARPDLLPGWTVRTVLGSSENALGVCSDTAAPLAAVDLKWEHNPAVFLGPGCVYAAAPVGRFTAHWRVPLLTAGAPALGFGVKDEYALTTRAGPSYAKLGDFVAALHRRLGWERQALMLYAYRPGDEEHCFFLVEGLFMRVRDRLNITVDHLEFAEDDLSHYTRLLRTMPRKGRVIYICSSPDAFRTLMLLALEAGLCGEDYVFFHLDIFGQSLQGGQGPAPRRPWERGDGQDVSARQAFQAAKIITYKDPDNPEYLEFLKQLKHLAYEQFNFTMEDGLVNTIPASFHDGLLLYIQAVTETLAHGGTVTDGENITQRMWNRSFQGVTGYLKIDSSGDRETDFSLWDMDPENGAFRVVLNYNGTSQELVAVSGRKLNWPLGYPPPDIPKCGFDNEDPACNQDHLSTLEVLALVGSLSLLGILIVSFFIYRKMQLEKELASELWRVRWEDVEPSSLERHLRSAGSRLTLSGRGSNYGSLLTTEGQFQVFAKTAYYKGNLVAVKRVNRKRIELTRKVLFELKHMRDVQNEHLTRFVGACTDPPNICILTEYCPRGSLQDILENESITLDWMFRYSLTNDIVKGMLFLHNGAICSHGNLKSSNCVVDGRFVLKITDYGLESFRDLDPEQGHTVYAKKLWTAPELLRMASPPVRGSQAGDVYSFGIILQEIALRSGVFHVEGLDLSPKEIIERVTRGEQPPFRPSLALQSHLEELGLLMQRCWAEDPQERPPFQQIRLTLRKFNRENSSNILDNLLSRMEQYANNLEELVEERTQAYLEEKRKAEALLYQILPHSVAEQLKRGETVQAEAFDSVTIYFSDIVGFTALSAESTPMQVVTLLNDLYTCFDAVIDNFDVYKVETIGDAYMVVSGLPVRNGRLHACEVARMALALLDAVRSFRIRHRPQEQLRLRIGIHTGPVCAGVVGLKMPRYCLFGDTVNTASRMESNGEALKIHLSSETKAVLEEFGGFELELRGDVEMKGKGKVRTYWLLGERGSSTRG
# How it was run: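 Cells expressing receptor plus cGMP biosensor are seeded and incubated overnight at 37C, then loaded with GloSensor reagent (2% final) at room temperature for 2 h. Library compounds go on for 30 min. A pre-read precedes agonist (hNppA, 0.1 nM final) and a 20-min readout.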
# [4] = target: Atrial natriuretic peptide receptor 2 (Homo sapiens) (UniProt P20594); assay: Natriuretic polypeptide receptor (hNpr2) antagonism - Pilot subtype selectivity assay (AID 1347050; calls by dose curve)
# Sequence of Atrial natriuretic peptide receptor 2 (Homo sapiens) (P20594 whole entry, looked up): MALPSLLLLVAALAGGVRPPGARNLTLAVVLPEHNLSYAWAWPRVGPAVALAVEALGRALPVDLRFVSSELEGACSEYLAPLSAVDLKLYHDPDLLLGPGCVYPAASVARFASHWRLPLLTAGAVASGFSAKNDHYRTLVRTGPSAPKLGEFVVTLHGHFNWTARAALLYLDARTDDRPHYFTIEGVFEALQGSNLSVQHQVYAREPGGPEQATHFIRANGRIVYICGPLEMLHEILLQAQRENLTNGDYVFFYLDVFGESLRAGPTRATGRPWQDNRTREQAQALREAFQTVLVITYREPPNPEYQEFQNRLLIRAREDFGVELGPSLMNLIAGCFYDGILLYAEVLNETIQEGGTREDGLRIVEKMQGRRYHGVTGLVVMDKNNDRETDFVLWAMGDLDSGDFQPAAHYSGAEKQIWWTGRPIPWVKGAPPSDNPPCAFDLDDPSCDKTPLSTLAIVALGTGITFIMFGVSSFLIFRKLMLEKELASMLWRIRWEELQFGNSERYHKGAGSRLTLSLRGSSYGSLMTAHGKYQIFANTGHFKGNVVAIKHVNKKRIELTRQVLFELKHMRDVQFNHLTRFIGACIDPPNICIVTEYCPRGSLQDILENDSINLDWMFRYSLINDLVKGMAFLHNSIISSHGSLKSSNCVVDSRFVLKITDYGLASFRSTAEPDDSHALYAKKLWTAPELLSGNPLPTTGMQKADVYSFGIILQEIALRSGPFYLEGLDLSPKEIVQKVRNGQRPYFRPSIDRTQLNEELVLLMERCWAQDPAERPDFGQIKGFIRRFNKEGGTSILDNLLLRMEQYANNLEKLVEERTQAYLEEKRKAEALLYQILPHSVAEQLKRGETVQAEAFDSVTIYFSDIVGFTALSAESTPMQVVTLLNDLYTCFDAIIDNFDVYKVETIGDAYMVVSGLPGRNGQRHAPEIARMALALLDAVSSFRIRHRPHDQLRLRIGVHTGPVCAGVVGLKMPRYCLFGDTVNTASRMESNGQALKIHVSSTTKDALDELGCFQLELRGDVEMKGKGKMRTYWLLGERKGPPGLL
# How it was run: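 Read-out: GloSensor luminescence (CCD imager), baseline vs post-stimulation. HEK293 cells expressing hNpr2; compounds pre-incubated 30-50 min at ambient temperature; hNppC 1 nM final, 20 min.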
# [5] = target: Tyrosine-protein phosphatase non-receptor type substrate 1 (Homo sapiens) + Leukocyte surface antigen CD47 (Homo sapiens) (UniProt P78324+Q08722); assay: CD47-SIRPalpha protein protein interaction - LANCE assay qHTS validation (AID 1347057; active = well fitted curve in the direction sought with a large enough effect in the signal ratio, with a control signal flat, not every such curve was filed as active; the % refers to the signal ratio; note: series mostly up to about 38 µM)
# Sequence of Tyrosine-protein phosphatase non-receptor type substrate 1 (Homo sapiens) + Leukocyte surface antigen CD47 (Homo sapiens) (P78324 whole entry, looked up, the tested form may be a part): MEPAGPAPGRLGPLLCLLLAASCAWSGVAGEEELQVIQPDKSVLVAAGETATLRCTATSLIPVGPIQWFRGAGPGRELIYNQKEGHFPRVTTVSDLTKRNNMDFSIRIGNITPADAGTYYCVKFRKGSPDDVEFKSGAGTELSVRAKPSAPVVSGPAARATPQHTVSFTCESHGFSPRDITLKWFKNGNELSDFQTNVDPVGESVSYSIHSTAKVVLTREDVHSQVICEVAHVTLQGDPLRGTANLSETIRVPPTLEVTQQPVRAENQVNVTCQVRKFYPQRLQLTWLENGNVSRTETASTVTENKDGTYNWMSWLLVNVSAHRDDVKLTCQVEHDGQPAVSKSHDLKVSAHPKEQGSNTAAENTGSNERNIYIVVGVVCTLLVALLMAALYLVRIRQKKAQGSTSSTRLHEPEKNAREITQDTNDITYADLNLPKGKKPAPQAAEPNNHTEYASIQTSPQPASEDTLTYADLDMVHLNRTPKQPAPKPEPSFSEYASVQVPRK
# Sequence of Tyrosine-protein phosphatase non-receptor type substrate 1 (Homo sapiens) + Leukocyte surface antigen CD47 (Homo sapiens) (Q08722 whole entry, looked up, the tested form may be a part): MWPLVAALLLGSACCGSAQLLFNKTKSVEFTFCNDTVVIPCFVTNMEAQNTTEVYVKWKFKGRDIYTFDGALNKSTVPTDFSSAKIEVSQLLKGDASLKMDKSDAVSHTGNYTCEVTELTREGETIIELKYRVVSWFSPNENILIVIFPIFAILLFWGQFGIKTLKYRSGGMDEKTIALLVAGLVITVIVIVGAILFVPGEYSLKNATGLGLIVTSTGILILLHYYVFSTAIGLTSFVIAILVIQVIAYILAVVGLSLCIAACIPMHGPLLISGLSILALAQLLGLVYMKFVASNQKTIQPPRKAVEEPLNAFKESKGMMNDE
# How it was run: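 Inhibition of soluble CD47/SIRPalpha ectodomain association by titrated compounds, measured as 665/615 nm time-resolved FRET ratio after sequential 30 min room-temperature incubations.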
# [6] = Natriuretic polypeptide receptor (hNpr1) antagonism - Pilot counterscreen GloSensor control cell line (AID 1347045; calls by dose curve; note: series mostly up to about 38 µM)
# How it was run: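 Cells were first seeded and incubated overnight at 37C, then loaded with 2% GloSensor substrate for 2 h. Compounds were added for 30 min at room temperature, followed by a baseline read, 50 uM SNP and a final read after 20 min.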
structure (smiles),measurement,setting,value
CCN(CC)CCNC(=O)COc1ccc(Cl)cc1,Potency,[1],inactive
same,Potency,[2],inactive
CC(C)C[C@H]1C(=O)N2CCC[C@H]2[C@]2(O)O[C@](NC(=O)[C@@H]3C=C4c5cccc6[nH]c(Br)c(c56)C[C@H]4N(C)C3)(C(C)C)C(=O)N12,outcome,[3],inactive
same,outcome,[4],inactive
C=C1C[C@H]2[C@@H]3C=C(C)C4=CC(=O)CC[C@]4(C)[C@H]3CC[C@]2(C)[C@@]1(OC(C)=O)C(C)=O,Potency,[1],14.6 µM (active)
same,Potency,[2],inactive
CCOc1ccc(NC(=O)CC(C)O)cc1 (stereo unspecified),Potency,[1],inactive
same,Potency,[2],inactive
Oc1ccc(O)cc1,outcome,[3],inactive
same,outcome,[4],inactive
same,Potency,[2],inactive
same,outcome,[5],inactive
CC(C)N=C(N)/N=C(\N)Nc1ccc(Cl)cc1,Potency,[2],inactive
COC(=O)C1=C(C)NC(C)=C(C(=O)O[C@@H]2CCCN(Cc3ccccc3)C2)[C@@H]1c1cccc([N+](=O)[O-])c1,Potency,[1],20.6 µM (active)
same,Potency,[2],inactive
Oc1c(I)cc(I)c2cccnc12,Potency,[2],inactive
CC(=O)CC(c1ccc([N+](=O)[O-])cc1)c1c(O)c2ccccc2oc1=O (stereo unspecified),Potency,[2],inactive
O=c1[nH]c(=O)n([C@H]2CCCO2)cc1F,Potency,[2],inactive
CN1C2CCC1CC(OC(=O)c1c[nH]c3ccccc13)C2 (stereo unspecified),outcome,[6],inactive
same,outcome,[3],inactive
same,outcome,[4],inactive
same,Potency,[2],inactive
same,outcome,[5],inactive
CCCCCCCCCCCCCCCCCC(=O)OCC(O)CO (stereo unspecified),Potency,[1],inactive
same,Potency,[2],inactive
C=C1C(=C/C=C2\CCC[C@]3(C)[C@@H]([C@H](C)/C=C/[C@@H](O)C4CC4)CC[C@@H]23)C[C@@H](O)C[C@@H]1O,Potency,[1],8.2 µM (active)
same,Potency,[2],inactive
CCCC1O[C@@H]2C[C@H]3[C@@H]4CCC5=CC(=O)C=C[C@]5(C)[C@H]4[C@@H](O)C[C@]3(C)[C@]2(C(=O)CO)O1 (stereo partly specified),outcome,[6],inactive
same,outcome,[3],inactive
same,outcome,[4],inactive
same,Potency,[2],inactive
same,outcome,[5],inactive
CCCCN1CCCC1C(=O)Nc1c(C)cc(C)cc1C (stereo unspecified),Potency,[1],inactive
same,Potency,[2],inactive
CNCCC(Oc1ccccc1C)c1ccccc1 (stereo unspecified),outcome,[6],inactive
same,outcome,[4],inactive
same,Potency,[2],inactive
same,outcome,[5],inactive
CC(C)(C)CC(C)(C)c1ccc(O)c(Cc2ccc(Cl)cc2Cl)c1,Potency,[1],23.1 µM (active)
same,Potency,[2],inactive
CCC(NC(C)C)C(O)c1ccc(O)c(O)c1 (stereo unspecified),outcome,[6],inactive
same,outcome,[3],inactive
same,outcome,[4],inactive
same,Potency,[2],inactive
same,outcome,[5],inactive
N[C@@H](Cc1cnc[nH]1)C(=O)O,outcome,[6],inactive
same,outcome,[3],inactive
same,outcome,[4],inactive
same,Potency,[2],inactive
same,outcome,[5],inactive
CCN(CC)C(=O)N1CCN(C)CC1,Potency,[2],inactive
CN1CCC(=C2c3ccccc3Sc3ccccc32)CC1,Potency,[2],inactive
Cc1cc2c(cc1CC(=O)c1sccc1S(=O)(=O)Nc1onc(C)c1Cl)OCO2,Potency,[2],inactive
Cc1cccc(C)c1NC(=O)CN1CCN(CCCC(c2ccc(F)cc2)c2ccc(F)cc2)CC1,Potency,[2],inactive
Oc1cc(O)c2c(c1)O[C@H](c1ccc(O)c(O)c1)[C@H](O)C2,Potency,[2],inactive
N[C@@H](CCC(=O)N[C@@H](CS)C(=O)NCC(=O)O)C(=O)O,Potency,[2],inactive
CC(C)COC(=O)c1ccc(N)cc1,Potency,[2],inactive
O=C(CCN1CCC(c2ccccc2)C1)c1ccc2c(c1)OCCO2 (stereo unspecified),Potency,[2],inactive
COc1cc2c(cc1OC)[C@@H]1CC(=O)[C@@H](CC(C)C)CN1CC2,Potency,[2],inactive
NCCc1ccn[nH]1,Potency,[2],inactive
CC(C)(Oc1ccc(Cl)cc1)C(=O)O,Potency,[2],inactive
CC(C)=CCC1C(=O)N(c2ccccc2)N(c2ccccc2)C1=O,Potency,[2],inactive
CC(=O)OCC(=O)NCCCOc1cccc(CN2CCCCC2)c1,Potency,[2],inactive
COc1c(C)c2c(c(O)c1C/C=C(\C)CCC(=O)O)C(=O)OC2,Potency,[2],inactive
CCCCOc1ccc(OCCCN2CCOCC2)cc1,Potency,[2],inactive
NC(=O)CC[C@@H]1NC(=O)[C@H](Cc2ccccc2)NC(=O)[C@H](Cc2ccc(O)cc2)NC(=O)CCSSC[C@@H](C(=O)N2CCC[C@H]2C(=O)N[C@@H](CCCN=C(N)N)C(=O)NCC(N)=O)NC(=O)[C@H](CC(N)=O)NC1=O,Potency,[2],inactive
Nc1ccc(/C=C/c2ccc(N)cc2S(=O)(=O)O)c(S(=O)(=O)O)c1,"activity change, negative = inhibition",[2],-8.83% [at 0.593 µM]
CCOC(=O)OC(C)OC1=C(C(=O)Nc2ccccn2)N(C)S(=O)(=O)c2ccccc21 (stereo unspecified),Potency,[2],inactive
Clc1ccc2c(c1)CCc1cccnc1C2=C1CCNCC1,Potency,[2],inactive
CC(=O)OCC(=O)[C@@]12OC(C)(C)O[C@@H]1C[C@H]1[C@@H]3C[C@H](F)C4=CC(=O)C=C[C@]4(C)[C@@]3(F)[C@@H](O)C[C@@]12C,Potency,[2],inactive
COc1cc(N)c(Cl)cc1C(=O)NC1CCN(CCCOc2ccc(F)cc2)CC1OC (stereo unspecified),Potency,[2],inactive
